Experimental findings from paper PMC10668032, “Altered binding affinity of SIX1-Q177R correlates with enhanced WNT5A and WNT pathway effector expression in Wilms tumor” are described below.

Over roughly 33,000 sequences, “e-score” has its median near -0.053; the highest 2% begin near 0.38. For the sample, the highest values were picked, then their nearest neighbours and some sequences at random.

The target in this test is T1, SIX1 homeodomain (reference allele) (human, UniProt Q15475 108-198).
T1 sequence: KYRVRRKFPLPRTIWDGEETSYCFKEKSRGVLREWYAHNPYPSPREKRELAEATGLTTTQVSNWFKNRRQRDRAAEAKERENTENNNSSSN
Description: universal protein binding microarray; Universal all-10-mer PBM (8x60K, AMADID 030236), 300 nM GST-tagged protein, Alexa Fluor 488 anti-GST; buffer, salt, pH and temperature not stated (as in Berger); high values mean tight binding. Conditions: protein: ivt; tags: N-terminal GST; dsDNA, one strand shown. The method, boiled down: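 Duplicate protein binding microarrays (universal 'all 10-mer', 8×60K format) were incubated with GST-tagged homeodomains at 300 nM final concentration. Binding was quantified as 8-mer E-scores with the Universal PBM Analysis Suite.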
On to CTGAGATA, for which the binding signal was 0.248 ± 0.0841 E-score.

Regarding GGACACCA, the binding signal amounted to 0.3862 ± 0.00187 E-score.

For the sequence TATCGCAA, the binding signal turned out to be 0.33 ± 0.0108 E-score.

For the sequence ATCGCATA, the binding signal was found to be 0.287 ± 0.0238 E-score.

ACCATAGA: the binding signal was determined as 0.197 ± 0.0646 E-score.

As to GTATGAGA, the binding signal turned out to be 0.167 ± 0.0275 E-score.

Turning to ATCAGCCA, the binding signal was 0.237 ± 0.00617 E-score.

For the sequence GTGTCACA, the binding signal came to 0.375 ± 0.0203 E-score.

Turning to ATATGAGG, the binding signal turned out to be 0.156 ± 0.0225 E-score.

Take ATCCGGAT: the binding signal is 0.446 ± 0.0263 E-score.

As to CATATCCA, the binding signal was determined as 0.348 ± 0.0227 E-score.

For the sequence AGAAGATA, the binding signal stood at 0.201 ± 0.105 E-score.

With ACAATATC, the binding signal came out at 0.309 ± 0.0486 E-score.

As for CGCCTATC, the binding signal was 0.218 ± 0.0337 E-score.

With TACACCTA, the binding signal came to 0.304 ± 0.0311 E-score.

Regarding ATCCCTTG, the binding signal came to 0.271 ± 0.0326 E-score.

In the case of ATCCCATG, the binding signal is 0.311 ± 0.0488 E-score.

ATACACAG: the binding signal stood at 0.289 ± 0.0145 E-score.

As for CCGTATCC, the binding signal was 0.438 ± 0.0211 E-score.

On to CCTCATCG, for which the binding signal stood at 0.185 ± 0.0079 E-score.

ACTGATAG: the binding signal worked out at 0.315 ± 0.0253 E-score.

In the case of ATACCGTC, the binding signal came out at 0.396 ± 0.0211 E-score.

GGTATCCA: the binding signal was 0.464 ± 0.0172 E-score.

Consider ACACGATA, for which the binding signal is 0.384 ± 0.0253 E-score.

On to CTATCCGA, for which the binding signal stood at 0.33 ± 0.00993 E-score.

As for ATACTGCC, the binding signal is 0.3133 ± 0.000361 E-score.

Turning to AGTCGGAT, the binding signal amounted to 0.296 ± 0.0281 E-score.

As to AACAGATC, the binding signal came to 0.2 ± 0.0405 E-score.

On to ACGCGATC, for which the binding signal was 0.275 ± 0.00505 E-score.

Regarding CCTGAGAC, the binding signal came to 0.168 ± 0.0173 E-score.

With ATATCGAT, the binding signal was found to be 0.411 ± 0.0335 E-score.

As for ATCACTTC, the binding signal stood at 0.3 ± 0.0422 E-score.

Consider ATGATCAC, for which the binding signal came to 0.309 ± 0.0105 E-score.

Consider ATACCCGG, for which the binding signal was determined as 0.407 ± 0.0266 E-score.

Regarding CGCTATCC, the binding signal turned out to be 0.339 ± 0.0225 E-score.

AATATCTA: the binding signal came to 0.259 ± 0.0807 E-score.

Consider ATAGGCAG, for which the binding signal was 0.184 ± 0.025 E-score.

On to AATAGTAT, for which the binding signal was 0.251 ± 0.0966 E-score.

For the sequence CAGTGATA, the binding signal came out at 0.417 ± 0.0231 E-score.

As to CCAATCCG, the binding signal was 0.224 ± 0.0167 E-score.

Consider AAGCCGGA, for which the binding signal was 0.159 ± 0.0672 E-score.

With CGACACCA, the binding signal was 0.416 ± 0.0371 E-score.

Regarding ATCGGAAT, the binding signal is 0.172 ± 0.0652 E-score.

Regarding AATACGGT, the binding signal turned out to be 0.231 ± 0.00828 E-score.

On to ATTGAGAC, for which the binding signal amounted to 0.212 ± 0.0411 E-score.

Regarding CATACCTA, the binding signal amounted to 0.174 ± 0.0329 E-score.

Consider ATCAGGTA, for which the binding signal turned out to be 0.2929 ± 0.00141 E-score.

GGGCTCAC: the binding signal is 0.268 ± 0.0467 E-score.

In the case of ATCTTCCC, the binding signal amounted to 0.174 ± 0.0102 E-score.

For CGGATAAC, the binding signal was 0.339 ± 0.0303 E-score.

On to ATATGTAC, for which the binding signal came out at 0.244 ± 0.0293 E-score.

As for CCTATAGA, the binding signal is 0.157 ± 0.037 E-score.

On to AACGGATT, for which the binding signal came out at 0.204 ± 0.0564 E-score.

With ATACCACC, the binding signal was 0.403 ± 0.00615 E-score.

As for ACTATATA, the binding signal was 0.247 ± 0.0141 E-score.

In the case of TCTCATAA, the binding signal came out at 0.161 ± 0.0418 E-score.

On to AGTCATAT, for which the binding signal stood at 0.257 ± 0.0554 E-score.

With CAGGTGTA, the binding signal was determined as 0.272 ± 0.00711 E-score.

Regarding GATAGTGA, the binding signal stood at 0.231 ± 0.0159 E-score.

Take CGGCGATA: the binding signal is 0.3475 ± 0.00182 E-score.

With ACGGGTAT, the binding signal came to 0.435 ± 0.0111 E-score.

GCGATCAA: the binding signal worked out at 0.18 ± 0.0413 E-score.

Turning to ATCTGAAC, the binding signal was determined as 0.179 ± 0.00772 E-score.

Regarding AGGTATAC, the binding signal was found to be 0.4 ± 0.0358 E-score.

With GTATTTAA, the binding signal turned out to be 0.172 ± 0.0151 E-score.

As for ATATCCAG, the binding signal came out at 0.373 ± 0.0215 E-score.

On to CTATAATC, for which the binding signal was 0.157 ± 0.0879 E-score.

With ATCTGATC, the binding signal amounted to 0.419 ± 0.0129 E-score.

As to GCTAATAC, the binding signal stood at 0.244 ± 0.0389 E-score.

GTCTCGTA: the binding signal was 0.172 ± 0.0154 E-score.

GATCGAGC: the binding signal was 0.218 ± 0.00887 E-score.

As for CATATCAC, the binding signal turned out to be 0.446 ± 0.0382 E-score.

For ACAGATAT, the binding signal stood at 0.356 ± 0.0703 E-score.

With GAAGATAC, the binding signal worked out at 0.354 ± 0.0356 E-score.

Consider CATTATAC, for which the binding signal came to 0.28 ± 0.0245 E-score.

On to ATATACAA, for which the binding signal was 0.27 ± 0.0205 E-score.

For the sequence TCTCCAGA, the binding signal was 0.165 ± 0.00783 E-score.

Turning to ACACCACT, the binding signal worked out at 0.378 ± 0.0238 E-score.

For the sequence ATAGGGCG, the binding signal is 0.158 ± 0.0277 E-score.

As for ATACAGGA, the binding signal was 0.228 ± 0.0565 E-score.

In the case of TATCTAGA, the binding signal is 0.189 ± 0.00564 E-score.

Consider CGAATCCA, for which the binding signal came out at 0.1647 ± 0.00129 E-score.

On to ATCGGCTG, for which the binding signal was 0.167 ± 0.0425 E-score.

For ATACCCTC, the binding signal turned out to be 0.441 ± 0.0106 E-score.

With CGTAGTGA, the binding signal was determined as 0.182 ± 0.0165 E-score.

For the sequence GGATATTA, the binding signal was 0.355 ± 0.0417 E-score.
